Data: PubChem BioAssay
The source made the active and inactive calls. Unless noted, how the calls were made is not given here.

How the values were obtained:
[1] = compound effects on lung adenocarcinoma cell viability – A549, calcein-AM fluorescence, 48 h, basal, profiling panel (AID 1162); settings: higher = more signal; further: test concentration not given here
[2] = compound effects on differentiated 3T3-L1 adipocyte viability – cell-based, 3T3-L1 adipocytes, calcein-AM fluorescence, 48 h, basal, profiling panel (AID 1163); settings: 3T3-L1 adipocytes viability, higher = more signal; further: test concentration not given here
[3] = compound effects on hepatocellular carcinoma cell viability – HepG2, calcein-AM fluorescence, 48 h, basal, profiling panel (AID 1164); settings: higher = more signal; further: test concentration not given here
[4] = compound effects on multiple myeloma cell viability – MM1S, calcein-AM fluorescence, 48 h, basal, profiling panel (AID 1165); settings: higher = more signal;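 further: viability of MM1S multiple myeloma cells under basal unstimulated conditions; test concentration not given here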
[5] = calcein-AM signal in unstimulated myeloma cells – cell-based, calcein-AM fluorescence, 48 h, PK04 Diversity Set, profiling panel (AID 1166); settings: RPMI8226 myeloma viability, higher = more signal;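 further: cells grown under basal conditions without added stimulus; test concentration not given here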
[6] = JC-1 mitochondrial signal, unstimulated HepG2 cells – cell-based, JC-1 fluorescence, 24 h, 100 nL compound, profiling panel (AID 1167); settings: HepG2 mitochondrial potential, higher = more signal; further: test concentration not given here
[7] = JC-1 mitochondrial signal, unstimulated adipocytes – cell-based, JC-1 fluorescence, 3T3-L1 adipocytes, 24 h, 100 nL compound, profiling panel (AID 1168); settings: JC-1 mitochondrial fluorescence, higher = more signal, called active from +8 up or from −8 down; further: test concentration not given here
[8] = JC-1 mitochondrial signal, unstimulated myeloma cells – cell-based, JC-1 fluorescence, RPMI8226, 24 h, 100 nL compound, profiling panel (AID 1169); settings: JC-1 mitochondrial potential fluorescence, higher = more signal; further: test concentration not given here
[9] = JC-1 mitochondrial signal, unstimulated MM1S myeloma – cell-based, JC-1 fluorescence, 24 h, 100 nL compound, profiling panel (AID 1170); settings: MM1S mitochondrial potential, higher = more signal; further: test concentration not given here
[10] = resazurin metabolic signal in A549 cells – cell-based, resazurin fluorescence, 24 h, PK04 Diversity Set, profiling panel (AID 1171); settings: A549 viability, higher = more signal, called active from +8 up or from −8 down; further: test concentration not given here
[11] = resazurin metabolic signal in HepG2 cells – cell-based, resazurin fluorescence, 24 h, PK04 Diversity Set, profiling panel (AID 1172); settings: HepG2 viability, higher = more signal; further: test concentration not given here
[12] = budding yeast growth changes without added modifier – OD600, strain BY4716, 24 h, basal condition, primary screen (AID 1173); settings: S. cerevisiae BY4716 growth, OD600, 24 h; higher = more signal, called active from +8 up or from −8 down
[13] = viability profiling in MM1S myeloma cells – cell-based, resazurin fluorescence, basal, 24 h, PK04 Diversity Set, profiling panel (AID 1174); settings: higher = more signal, called active from +8 up or from −8 down; further: test concentration not given here
[14] = target: Dihydroorotate dehydrogenase (quinone), mitochondrial (Plasmodium falciparum (isolate 3D7)) (UniProt Q08210); test: inhibition of P. falciparum DHODH – biochemical, C-terminal His tag, absorbance 600 nm, primary screen (AID 1175); settings: PfDHODH enzyme, DCIP absorbance 600 nm; higher = more signal, called active from +8 up or from −8 down;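 further: recombinant parasite enzyme with a five histidine tag at its C terminus; test concentration not given here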
[15] = inhibition of PAO1 biofilm formation – strain PAO1, LB-PBS medium, absorbance 600 nm, primary screen (AID 1176); further: test concentration not given here; settings: P. aeruginosa PAO1 growth/biofilm, A600, 12 h; higher = more signal
[16] = growth modulation of vineyard yeast isolate – strain RM11-1a, OD600, basal, 24 h, primary screen (AID 1177);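 further: cultures grown under basal conditions with no added stressor; test concentration not given here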; settings: S. cerevisiae RM11-1a growth, OD600, 24 h; higher = more signal, called active from +8 up or from −8 down
[17] = growth of efflux-deficient E. coli DRC39 – strain DRC39, OD650, 24 h, E. coli filamentation inducers, primary screen (AID 1178);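 further: growth measured as culture turbidity by optical density at 650 nm; test concentration not given here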; settings: E. coli DRC39 acrAB, higher = more signal, called active from +8 up or from −8 down
[18] = growth of efflux-deficient E. coli DRC39 – strain DRC39, OD650, 48 h, E. coli filamentation inducers, primary screen (AID 1179);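 further: screen aims at cell division blockers that make cells filament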; settings: E. coli DRC39 delta-acrAB growth, higher = more signal, called active from +8 up or from −8 down
[19] = viability profiling in RPMI8226 myeloma cells – cell-based, resazurin fluorescence, basal, 24 h, PK04 Diversity Set, profiling panel (AID 1180); settings: higher = more signal;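 further: RPMI8826 multiple myeloma cell line at 5000 cells per well; test concentration not given here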
[20] = target: E3 ubiquitin-protein ligase XIAP (Homo sapiens) (UniProt P98170); test: small molecules binding XIAP protein – biophysical, small-molecule microarray, fluorescence 635 nm, primary screen (AID 1181); settings: higher = more signal;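 further: score merges 667 nm emission and signal to noise over triplicate slides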
Sequence of E3 ubiquitin-protein ligase XIAP (Homo sapiens) (P98170 whole entry, looked up): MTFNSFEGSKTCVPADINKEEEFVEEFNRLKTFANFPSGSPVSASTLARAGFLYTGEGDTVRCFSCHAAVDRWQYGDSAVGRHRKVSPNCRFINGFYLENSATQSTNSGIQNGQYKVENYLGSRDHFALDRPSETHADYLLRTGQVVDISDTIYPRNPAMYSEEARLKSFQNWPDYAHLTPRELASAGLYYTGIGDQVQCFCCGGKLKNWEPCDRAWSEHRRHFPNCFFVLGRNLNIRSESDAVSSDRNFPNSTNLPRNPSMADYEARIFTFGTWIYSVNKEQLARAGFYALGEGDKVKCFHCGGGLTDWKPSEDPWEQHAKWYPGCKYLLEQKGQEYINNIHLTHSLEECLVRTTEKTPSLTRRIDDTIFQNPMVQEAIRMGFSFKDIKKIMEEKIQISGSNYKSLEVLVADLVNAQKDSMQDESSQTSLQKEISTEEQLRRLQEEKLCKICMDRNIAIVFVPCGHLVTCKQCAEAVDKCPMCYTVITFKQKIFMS

Sequence of Dihydroorotate dehydrogenase (quinone), mitochondrial (Plasmodium falciparum (isolate 3D7)) (Q08210 whole entry, looked up): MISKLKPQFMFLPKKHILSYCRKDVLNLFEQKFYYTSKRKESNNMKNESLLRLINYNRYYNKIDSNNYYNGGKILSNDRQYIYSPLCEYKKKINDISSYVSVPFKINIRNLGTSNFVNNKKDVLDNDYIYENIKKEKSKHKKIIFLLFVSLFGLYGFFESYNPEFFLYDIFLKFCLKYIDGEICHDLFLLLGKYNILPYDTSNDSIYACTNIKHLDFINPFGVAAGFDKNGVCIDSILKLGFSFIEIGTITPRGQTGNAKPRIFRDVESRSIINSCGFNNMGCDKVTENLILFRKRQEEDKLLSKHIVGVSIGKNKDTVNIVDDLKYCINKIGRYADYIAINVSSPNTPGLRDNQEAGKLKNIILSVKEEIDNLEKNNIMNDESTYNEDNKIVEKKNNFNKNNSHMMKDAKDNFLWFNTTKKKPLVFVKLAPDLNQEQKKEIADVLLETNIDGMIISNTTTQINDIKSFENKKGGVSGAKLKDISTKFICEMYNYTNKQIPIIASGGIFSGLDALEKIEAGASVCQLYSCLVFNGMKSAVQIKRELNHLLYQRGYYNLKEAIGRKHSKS

Row | SMILES | z-score [1] | z-score [2] | z-score [3] | z-score [4] | z-score [5] | z-score [6] | z-score [7] | z-score [8] | z-score [9] | z-score [10] | z-score [11] | z-score [12] | z-score [13] | composite z-score [14] | z-score [15] | z-score [16] | z-score [17] | z-score [18] | z-score [19] | composite z-score [20]
1 | COc1ccc([Si](C)(C)[C@@H]2[C@@H](CCO)O[C@]3(C(=O)N(Cc4cccc(N5CCCCC5=O)c4)c4ccccc43)[C@H]2C)cc1 | -0.86 | 0.161 | -1.7 | -2.75 | -1.65 | -1.94 | 0.128 (inactive) | -1.02 | -1.43 | -0.55 (inactive) | -0.994 | 0.697 (inactive) | -1.93 (inactive) | -1.75 (inactive) | 0.225 (inactive) | 5.19 (inactive) | 0.318 (inactive) | 0.244 (inactive) | -0.439 | 0.0623
2 | O=C(NCc1ccccc1)[C@@H]1c2ccccc2C(=O)N(C2CCCCC2)[C@H]1c1ccc(CO)cc1 | 1.53 | -0.116 | 1.54 | 0.499 | -0.0572 | 2.46 | 0.401 (inactive) | 0.739 | -0.531 | -0.222 (inactive) | -0.178 | 0.0854 (inactive) | -0.765 (inactive) | 0.0557 (inactive) | 0.0993 (inactive) | 0.138 (inactive) | 0.0692 (inactive) | 0.268 (inactive) | -1.7 | 0.117
3 | COCCOC(=O)N1C(=O)[C@@]2(c3cc(C#CCC(C(=O)OC)C(=O)OC)ccc31)[C@H](c1ccccc1OCCO)N1[C@H](c3ccccc3)[C@H](c3ccccc3)OC(=O)[C@H]1[C@@H]2C(=O)Nc1nc2ccccc2s1 | 1.7 | 0.321 | 1.4 | -0.569 | -0.922 | -2.31 | 0.844 (inactive) | -0.76 | -0.578 | -0.0543 (inactive) | 0.513 | -0.561 (inactive) | 0.951 (inactive) | -1.19 (inactive) | 3.41 (inactive) | -0.929 (inactive) | 1.28 (inactive) | 1.76 (inactive) | 0.599 | -0.0785
4 | CC1CC/C=C\[C@H]2OC34C=CCN(c5ccc6ccccc6c5)C(=O)[C@H]3N(CCCCCO)C(=O)[C@@H]4C2C(=O)O1 (stereo not given in full) | 0.111 | 0.956 | 0.778 | 1.68 | -0.823 | -0.684 | -0.381 (inactive) | 1.1 | 0.401 | -0.292 (inactive) | -0.304 | -0.317 (inactive) | -0.634 (inactive) | -0.164 (inactive) | -0.484 (inactive) | -0.122 (inactive) | 0.11 (inactive) | 0.312 (inactive) | -0.0986 | -0.471
5 | CN1C(=O)C2C=CC(C(O)c3ccccc3)N(NC(=O)OC(C)(C)C)C2C1=O (stereo not given) | -1.66 | 0.103 | -0.983 | -0.965 | -0.386 | -1.22 | -0.0572 (inactive) | -0.306 | 0.32 | -0.449 (inactive) | -1.24 | 1.34 (inactive) | -0.749 (inactive) | 0.802 (inactive) | 0.31 (inactive) | 1.18 (inactive) | -0.68 (inactive) | -0.454 (inactive) | -0.0265 | 0.0338
6 | O=C1OCCC=C[C@H]2OC34C=CCN(c5ccc6ccccc6c5)C(=O)[C@H]3N(CCCCCCO)C(=O)[C@@H]4C12 (stereo not given in full) | 0.705 | -0.488 | 0.461 | 1.1 | 0.734 | 1.3 | 0.0246 (inactive) | -0.00773 | -0.456 | 0.866 (inactive) | 0.523 | -0.546 (inactive) | -0.0449 (inactive) | 0.401 (inactive) | -0.497 (inactive) | 0.522 (inactive) | 0.982 (inactive) | 1.29 (inactive) | 0.868 | -0.0953
7 | COc1ccc([Si](C)(C)[C@@H]2[C@@H](CCO)O[C@]3(C(=O)N(Cc4cccc(N(C=O)c5ccccc5)c4)c4ccccc43)[C@H]2C)cc1 | -1.54 | 1.72 | -0.854 | -1.12 | -1.68 | 0.719 | -0.0903 (inactive) | -0.881 | 0.0823 | -2.24 (inactive) | -2.41 | 1.27 (inactive) | -3.21 (inactive) | -0.82 (inactive) | -0.0818 (inactive) | 4.68 (inactive) | -0.818 (inactive) | -1.62 (inactive) | -2.73 | 0.0449
8 | [N-]=[N+]=Nc1ccccc1[C@@H]1OC(c2ccc(OCCCO)cc2)=N[C@]1(CCS(=O)(=O)c1ccccc1)C(=O)N1CCCCC1 | -0.564 | -0.56 | -0.0675 | -0.92 | -0.739 | -0.827 | 0.0238 (inactive) | -0.881 | -0.923 | -0.127 (inactive) | -0.644 | 1.69 (inactive) | -1.66 (inactive) | 1.06 (inactive) | 0.687 (inactive) | 2.08 (inactive) | -0.0955 (inactive) | -0.933 (inactive) | -1.81 | -0.202
